What all share (test): NCI-60 one-dose screen, 48 h (100 = growth as untreated, 0 = no growth, -100 = all killed)
Common to all, as to conditions: 10 µM unless noted

For test [1], the system named is HCT-15 colon.
Test [2] relates to HT29 colon.
The subject of test [3] is SNB-75 CNS.
The test system of test [4] is SNB-19 CNS.
The test system of test [5] is U251 CNS.
Test [6] deals with PC-3 prostate.
In test [7] the test system is LOX IMVI melanoma.
Test [8] has as its system SK-MEL-5 melanoma.
Test [9] deals with UACC-62 melanoma.
In test [10] the test system is SK-MEL-28 melanoma.

About 83,000 compounds went through this panel and 20% of them were active in at least one assay; those are over-represented in the sample as a whole.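 Treatment: one concentration, 48 hours, 96-well format. Scoring: percent growth, with anything below 10 considered active.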 Unmarked numbers belong to inactive results. Active and inactive are the calls of the source.

As to `C=C1C(=O)O[C@@H]2C[C@@H](C)/C=C\C(=O)[C@](C)(OC(C)=O)C[C@H](OC(=O)/C(C)=C\C)[C@@H]12`, the growth in [1] is -26% (active); in [2], -48.6% (active); in test [3], 38.2%; in test [4], 60.1%; in test [5] it was 2.55% (active); in test [6], 1.27% (active). For the same compound, the growth in test [7] is -75.1% (active).

As to `CS(=O)(=O)c1nccc(-c2c(-c3ccc(F)c(OCCc4ccccc4)c3)nc3sccn23)n1`, the growth in [1] was 83.1%; in test [2], 91.3%; in test [3], 108%; in test [5], 105%; in test [6] it was 41.7%; in [8], 98%. For the same compound, in test [7], the growth was 75.2%.

As to `CC1OC(O[C@@H]2C(O)C(CO)OC(O[C@H]3COC(O[C@H]4CC[C@]5(C)[C@H]6CC[C@]78OC[C@@]9(CC[C@](C)(C=O)C[C@H]97)[C@H](O)C[C@@]8(C)[C@]6(C)CC[C@H]5C4(C)C)[C@@H](OC4OC(CO)[C@@H](O)[C@@H](O)[C@@H]4O)[C@@H]3O)[C@H]2OC2OC[C@@H](O)[C@@H](O)[C@@H]2O)[C@@H](O)[C@@H](O)[C@H]1O` (some centres undefined), the growth in [1] is 83.7%; in [2], 6.44% (active); in test [3] it was -65.2% (active); in [4] it was -49.2% (active); in [5] it was -87.5% (active); in test [6] it was -80.5% (active). Further, the growth in [7] was -5.38% (active).

Take `O=c1c2c(O)cccc2oc2c3c(cc(O)c12)O[C@H]1OC=C[C@@H]31`: the growth is 87.8% in [1]; 88.9% in test [2]; 85.7% in test [3]; 92.9% in test [5]; 90.1% in test [6]; 81.1% in test [8]. The results for the growth in [9], in [7] and in test [10] were 81%, 87.4% and 108%, respectively.

Consider `COCCOc1ccc(-c2csc(NC(C)=O)n2)cc1NS(=O)(=O)c1cccc2c(N(C)C)cccc12`, for which the growth is 94.5% in test [1]; 89.3% in test [2]; 94.2% in test [3]; 99.5% in [5]; 68.5% in [6]; 78.8% in test [8]. For the same compound, the growth in test [9] is 60.8%; in test [7], 98.4%; in test [10], 83.1%.

For the compound `Cc1ccc(NC(=O)c2ccc(CN3CCN(C)CC3)c(I)c2)cc1Oc1ccc(-c2[nH]nc3ncnc(N)c23)cc1`, the growth was -54.1% (active) in test [1]; -71.1% (active) in [2]; 100% in test [3]; -59.8% (active) in test [5]; 75.2% in [6]; 62.6% in test [8]. The results for the growth in test [9], in test [7] and in test [10] were 85%, -86.5% (active) and -84.6% (active), respectively.

In the case of `COc1ccc(-c2nnc(/N=C3/C(=O)Nc4ccc(Br)cc43)o2)cc1`, the growth in test [1] is 91.3%; in test [2], 113%; in test [3] it was 90%; in test [4], 97.8%; in test [5], 107%; in test [6] it was 104%. Besides, the growth in test [9] is 95.7%; in test [10] it was 102%.

For the compound `C=C(C)C(=O)O[C@H]1C[C@@]2(C)OC(=CC2=O)/C(CO)=C\[C@H]2OC(=O)C(=C)[C@H]12`, the growth is -19.5% (active) in test [1]; -12.2% (active) in test [2]; -0.788% (active) in [3]; 42.2% in test [4]; -17.7% (active) in test [5]; -3.05% (active) in [6]. The growth in test [7] was -94.1% (active).

On to `COc1ccc2c(C3=C(c4c[nH]c5ccccc45)C(=O)N(O)C3=O)coc2c1`, for which the growth is 92.2% in [1]; 95.4% in [2]; 105% in test [3]; 98% in [5]; 81.2% in test [6]; 94.5% in [8]. For the same compound, the growth in test [9] is 80.4%; in test [7], 52.2%; in test [10], 110%.

With `Cc1cc(NS(=O)(=O)c2ccc(-c3cnc(C4CC4)o3)cc2)ccc1I`, the growth is 30.5% in [1]; 14.2% in test [2]; 30.1% in test [5]; 22.7% in [6]; 31.5% in [8]; 30.3% in test [9]. For the same compound, the growth in test [10] is 62%.

Regarding `CCCC(=O)NC(c1cccnc1)c1ccc2c(C)ccnc2c1O` (centres undefined), the growth in [1] is 26.9%; in test [2], 20.3%; in [5], 26.7%; in test [6], 36.4%; in [8], 4.06% (active); in test [9], -7.84% (active). In addition, the growth in test [7] was 9.72% (active); in test [10], 30.4%.

Consider `O=C(COc1ccc(C2SCC(=O)N2c2ccccc2)cc1)c1ccccc1` (centres undefined), for which the growth in test [2] is 105%; in [3], 87.5%; in test [4] it was 99.4%; in [5] it was 95.8%; in test [6] it was 80.5%; in test [8], 94.4%. The growth in test [9] is 68.6%; in [7], 93.3%.

`COc1cc(/C=N/n2cnc3oc(-c4ccccc4)cc3c2=N)cc(CN2CCCCC2)c1O`: the growth was -79.8% (active) in test [1]; -14.1% (active) in [2]; -41.3% (active) in [4]; -66.5% (active) in [5]; -31% (active) in [6]; -89.7% (active) in test [8]. The growth in test [7] was -86.6% (active); in test [10], -85.8% (active).

In the case of `Oc1ccc(CSc2nnc(-c3ccc(Br)cc3)o2)c2cccnc12`, the growth was 10.7% in test [1]; 111% in test [2]; 20% in test [4]; 12.5% in [5]; 23% in test [6]; 27.3% in [9]. The growth in test [7] is 20.3%.

As to `CCN(CC)CCCC(C)NCC(=O)NC(c1ccc2c(c1)OCO2)c1cc(Cl)c2cccnc2c1O` (centres undefined), the growth in test [1] is 20.6%; in [2] it was 23.6%; in test [4] it was 38.1%; in [5] it was 30.2%; in test [6], 20.1%; in test [8] it was -77.4% (active). The growth in [9] is -17.6% (active); in test [7], -30.1% (active); in test [10], 46.5%.

Values taken from PubChem BioAssay (NCI).
